Compound activity deposited in PubChem BioAssay by National Center for Advancing Translational Sciences (NCATS).
Rows were chosen to be rich in hits. Some 3.9% of all compounds tested hit in one or more screens of this group.
Tb PFK inh: qHTS Assay to Find Inhibitors of T. brucei phosphofructokinase; ATP-dependent 6-phosphofructokinase (Trypanosoma brucei brucei), O15648; Potency, µM (highest dose often 57.5 µM), most hits filed as inhibitors; 330,000 compounds, 0.17% hits; AID 485367, 2010; T. brucei PFK, ADP-Glo luminescence; also: nearly all actives have a fitted effect of over 60% in size
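Luminescent ADP detection (ADP-Glo, two-step: ATP depletion then ADP-to-ATP conversion for luciferase) reported PFK activity after 45 min room-temperature reaction of 1.25 nM enzyme with 0.5 mM F6P and 0.1 mM ATP at pH 8.0.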
PLK1 PBD block: qHTS for Inhibitors of PLK1-PDB (polo-like kinase 1 - polo-box domain): Primary Screen; Plk1 PBD binding of FITC phosphopeptide, fluorescence polarization; Potency, µM, most hits filed as inhibitors; 360,000 compounds, 2.8% hits; Serine/threonine-protein kinase PLK1 (Homo sapiens), P53350; also: series mostly up to about 57 µM; nearly all actives have a fitted effect of over 65% in size
VDR inh: Inhibitors of the vitamin D receptor (VDR): qHTS; Vitamin D3 receptor (Homo sapiens), P11473; VDR-SRC2-3 peptide fluorescence polarization, 2 h; Potency, µM, actives largely listed as inhibitors; 400,000 compounds, 0.93% hits; AID 504847, 2011
Target sequence (P11473 whole entry, looked up): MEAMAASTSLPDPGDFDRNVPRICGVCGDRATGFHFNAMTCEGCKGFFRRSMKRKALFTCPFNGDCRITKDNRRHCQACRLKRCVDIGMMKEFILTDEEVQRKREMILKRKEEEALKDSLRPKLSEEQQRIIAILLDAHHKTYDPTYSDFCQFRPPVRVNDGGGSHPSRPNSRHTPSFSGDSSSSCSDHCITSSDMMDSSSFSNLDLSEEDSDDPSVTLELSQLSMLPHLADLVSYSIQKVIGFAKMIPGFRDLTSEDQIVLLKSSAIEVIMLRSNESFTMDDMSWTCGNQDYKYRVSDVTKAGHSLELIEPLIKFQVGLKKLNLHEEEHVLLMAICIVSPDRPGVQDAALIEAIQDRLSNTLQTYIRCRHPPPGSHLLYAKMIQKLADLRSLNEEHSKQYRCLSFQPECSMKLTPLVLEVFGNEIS
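Fluorescence polarization assay measuring small-molecule disruption of VDR binding to the coregulator peptide SRC2-3. Compounds were pin-transferred (23 nl) into the reagent mix and incubated 2 h at room temperature before reading.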
BRCA1 expr act: qHTS Assay to Identify Small Molecule Activators of BRCA1 Expression; MCF7-BRCA1-FFLuc reporter, luminescence, 48 h; response scale: scaled: vehicle 0%, 10 µM genistein 100%; Potency, µM (highest dose often 46.1 µM), hits mostly activators; 380,000 compounds, 1.1% hits; AID 624202, 2012; also: nearly all actives have a fitted effect of over 80% in size
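Using MCF7 cells harboring a BRCA1 firefly luciferase reporter, plated 2 h before compound pinning, the screen measured luminescence after 48 h incubation. Responses were normalized to DMSO and 10 microM genistein, then fitted for concentration-effect.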
Each line names hits and unclear results; the compound was inactive in the other large screens. Calls follow the shape of the dose curve; as a rule, active = well fitted curve in the direction sought with a large enough effect; inconclusive = small, poorly fitted or top-dose-only effect, or another doubt; inactive = no such curve, though single readings can be large; an effect the other way counts as inactive or inconclusive.

Cn1cc(C(=O)NCCc2ccccc2)c(=O)c2cc(S(=O)(=O)N3CCCCC3)ccc21	none (no result: Tb PFK inh, PLK1 PBD block, BRCA1 expr act)
CC(=O)Nc1cccc(NC(=O)c2ccc3[nH]c(C)c(C)c3c2)c1	PLK1 PBD block inconclusive, BRCA1 expr act 10µM
O=C(CSc1ccc(-c2ccco2)nn1)NCc1ccc(F)cc1	none
COCc1nnc(NC(=O)CCCOc2ccccc2OC)s1	PLK1 PBD block 26.7µM
COc1ccc(OCCC(=O)OCC(=O)NCc2ccco2)cc1	Tb PFK inh inconclusive, PLK1 PBD block 23.8µM
O=c1oc2cc(O)ccc2cc1-c1ccccc1	BRCA1 expr act 10µM
CC(C)(C)OC(=O)NCCCC1=CC2=CC(=O)C(C)(OC(=O)c3ccc(Cl)nc3)C(=O)C2=CO1 (centres undefined)	none (no result: Tb PFK inh, PLK1 PBD block, BRCA1 expr act)
CCOc1ccccc1NC(=O)CSc1nc2cc(OC)c(OC)cc2c2nc(CCn3c(C)nc4ccccc43)nn12	none (no result: Tb PFK inh, PLK1 PBD block, BRCA1 expr act)
CC(=O)C1=C(O)C(=O)N(C)C1c1ccccc1[N+](=O)[O-] (centres undefined)	PLK1 PBD block 27µM, VDR inh inconclusive
CCOC(=O)c1ccc(CSC(=N)N)o1	none
CC(=O)NC(CCS(C)(=O)=O)C(=O)Nc1cc(C)on1 (centres undefined)	none
Cc1cc(NC(=O)CSc2nnc(-c3ccccc3)n2Cc2ccco2)no1	none
O=C(N/N=C\c1ccccc1F)c1ccc(-c2ccccc2)cc1	BRCA1 expr act 10µM
Cc1cccc(OCc2nnc(SCC(=O)NCCc3ccccc3)o2)c1	none
CCN(CC)c1ccc(/C=C/C(=O)C2C(=O)C=C(C)OC2=O)cc1 (centres undefined)	BRCA1 expr act 5.62µM
O=[N+]([O-])c1cccnc1NCCNc1ncc(C(F)(F)F)cc1Cl	BRCA1 expr act 2.5µM
CC(=O)Nc1ccc2sn(-c3ccccc3)c(=O)c2c1	PLK1 PBD block 3.4µM (no result: Tb PFK inh, VDR inh)
COc1ccc(/C(C)=N/NS(=O)(=O)c2cc(C)ccc2C)c(OC)c1	PLK1 PBD block inconclusive
O=[N+]([O-])c1cc(C(F)(F)F)ccc1NCC1CCCO1 (centres undefined)	PLK1 PBD block 6µM, VDR inh 79µM
CCCc1cc(C(=O)Nc2c(C)nn(Cc3c(Cl)cccc3Cl)c2C)no1	none (no result: Tb PFK inh, PLK1 PBD block, BRCA1 expr act)
CC(C)C[C@@H](CC(=O)N[C@@H](CCC(=O)O)CC(=O)O)NC(=O)[C@@H]1CNCC[C@H]1NC(=O)C[C@H](CCCN)NC(=O)C[C@H](Cc1ccccc1)NC(=O)[C@@H]1CCCC[C@H]1N	none (no result: Tb PFK inh, PLK1 PBD block, BRCA1 expr act)
CCC(C)C(N)C(=O)NC(CC(N)=O)C(=O)NC(CC(C)C)C(=O)NC(CCCCN)C(=O)NC(C)C(=O)NC(CC(C)C)C(=O)NC(C)C(=O)NC(C)C(=O)NC(CC(C)C)C(=O)NC(C)C(=O)NC(CCCCN)C(=O)NC(CCCCN)C(=O)NC(C(=O)NC(CC(C)C)C(N)=O)C(C)CC (centres undefined)	none (no result: Tb PFK inh, PLK1 PBD block, BRCA1 expr act)
CC(C)CCNC(=O)c1ccc(-c2ccccc2)cc1	none (no result: PLK1 PBD block, VDR inh, BRCA1 expr act)
COc1cccc(NC(=S)/C(=C(\[O-])c2ccc([N+](=O)[O-])cc2)[n+]2ccccc2)c1	PLK1 PBD block 7.5µM, VDR inh inconclusive
CCOCCc1nnc(NC(=O)c2cc(OC)c(OC)c(OC)c2)s1	none
CCSc1nnc(-c2ccncc2)o1	none
Cc1ccc(S(=O)(=O)/N=C2/NC(=O)/C(=C\c3cc(Br)cc(Br)c3O)S2)cc1	Tb PFK inh inconclusive, VDR inh 50µM
COc1ccc(-c2c[n+]3c(n2-c2ccccc2)CCCCC3)cc1	PLK1 PBD block 29.9µM
CCOc1ccc(NC(=O)C(=O)NCCc2sc(-c3ccc(C)cc3)nc2C)cc1	none (no result: Tb PFK inh, PLK1 PBD block)
CCOc1ccc(-c2noc(-c3csc([C@@H]4C[C@H](O)[C@@H](CO)O4)n3)n2)cc1	BRCA1 expr act inconclusive (no result: Tb PFK inh, VDR inh)
Cc1ccc(OCC(=O)N/N=C2/SCC(=O)N2Cc2ccccc2)cc1	none
O=C(COc1ccc(Br)cc1)c1ccc2c(c1)CCCC2	none
CC1CCc2nn(CC(=O)NCc3ccco3)cc2C1 (centres undefined)	PLK1 PBD block 30µM
COC(=O)c1sc(=S)n(-c2cccc(Cl)c2)c1N	PLK1 PBD block 8.44µM, VDR inh inconclusive
